# Reference: PubChem BioAssay AID504882 (Broad Institute, 2011)
# Hit rate of the full screen: of about 1,200 compounds, about 290 (24%) were called active. Not shown: some 9% with an inconclusive outcome. How the calls were made is not given here. These entries were drawn from the full list. Measured potencies and affinities stand elsewhere.
# Assay: LCL viability reduction – cell-based, plate reader, cherry-picks, set 2, cytotoxicity control, dose response (AID 504882);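 further: 0% = neutral control wells and -100% = positive control wells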
# Settings: EBV lymphoblastoid cells (LCL) viability; series mostly up to 19.5 µM; activity change, negative = cytotoxicity: at the top concentration
row,SMILES,"activity change, negative = cytotoxicity"
1,O=C(N/N=C(/CC(=O)c1cccs1)C(F)(F)F)c1ccc(O)cc1,18.3% (inactive)
2,CCC(C)[C@H](NC(=O)NCc1cccnc1)C(=O)OC (some centres undefined),11.4% (inactive)
3,Cc1cccc(C)c1NC(=O)CN(C)C(=O)c1ccc(-c2cccc(C(F)(F)F)c2)o1,25.4% (inactive)
4,O=C(CN1C(=O)c2ccccc2S1(=O)=O)c1ccc(F)c(F)c1,15.6% (inactive)
5,COc1ccc(-n2c(SCC(=O)Nc3ccc4c(c3)OCO4)nc3c(c2=O)SCC3)cc1,16.8% (inactive)
6,Cc1ccnc(NC(=O)CCC(=O)c2cccs2)c1,-9.24% (inactive)
7,COc1ccc(C(=O)Nn2c(SCC(=O)NC3CCCCC3)nc3ccccc3c2=O)cc1,-5.87% (inactive)
8,NC(=O)CC(NC(=O)c1ccccc1)c1ccc(NC2CCN(Cc3ccccc3)CC2)c([N+](=O)[O-])c1 (centres undefined),18.1% (inactive)
9,Cc1cccc(Cn2cc(SCC(=O)Nc3nccs3)c3ccccc32)c1,-0.243% (inactive)
10,COC(=O)c1c(O)ccc(Oc2ccccc2)c1C(=O)OC,5.36% (inactive)
11,COc1ccc2oc(C(=O)NCCc3ccccc3)c(C)c2c1,-3.62% (inactive)
12,COc1ccc(-n2c(SCC(=O)Nc3cc(C)on3)nc3c(c2=O)SCC3)cc1,17.6% (inactive)
13,Cc1ccc(-n2ccc(=O)c(C(=O)Nc3ccc(S(=O)(=O)N4CCOCC4)cc3)n2)cc1,17.9% (inactive)
14,O=C1c2ccccc2C(Nc2cccnc2)N1Cc1ccccc1 (centres undefined),22.9% (inactive)
15,COc1cc(/C=N/NC(=O)c2cccc(S(=O)(=O)N3CCOCC3)c2)cc(OC)c1O,21.9% (inactive)
16,COc1cc(C(=S)N2CCOCC2)cc(OC)c1OC(=O)c1ccc(F)cc1,24.8% (inactive)
17,O=C(NOCc1ccccc1)c1ccc(Cl)cc1Cl,-4.17% (inactive)
18,C[C@H]1C[C@H]2[C@@H]3CCC4=CC(=O)C=C[C@]4(C)[C@@]3(F)[C@@H](O)C[C@]2(C)[C@@]1(O)C(=O)CO,22.7% (inactive)
19,CC1CCC(NC(=O)CC2Oc3ccccc3NC2=O)CC1 (centres undefined),5.69% (inactive)
20,O=C1CN(C(=O)c2ccc(F)c(S(=O)(=O)N3CCOCC3)c2)c2ccccc2N1,14.2% (inactive)
21,CC(C)c1nnc(NC(=O)c2ccc(N3C(=O)CCC3=O)cc2)s1,18% (inactive)
22,COc1cc2c(cc1OC)-c1cc(Nc3ccc4c(c3)OCCO4)nc(=O)n1CC2,19.9% (inactive)

row,SMILES,"activity change, negative = cytotoxicity"
1,COc1cccc(C(=O)Nc2nc3ccccc3[nH]2)c1,-12.2% (inactive)
2,COc1ccccc1C=NN=Cc1ccccc1O,28.7% (inactive)
3,CCCC(=O)NCCCc1nc2ccccc2[nH]1,-0.384% (inactive)
4,CCc1ccc(-c2nnn(CCC(=O)OC)n2)cc1,13.5% (inactive)
5,COc1cccc(C(=O)CC(=O)C(=O)Nc2ccc(C)cc2Cl)c1,-18.2% (inactive)
6,CCc1ccc(/C=C/C(=O)C2C(=O)c3ccccc3C2=O)cc1,-11.9% (inactive)
7,O=C(OCc1ccccc1F)c1cc2ccccc2cc1O,12.3% (inactive)
8,CCS(=O)(=O)c1nnnn1-c1ccccc1S(C)(=O)=O,-2.8% (inactive)
9,C[C@H](NC(=O)N1CCn2c1nc1ccccc12)C(=O)NCC1CCCO1 (some centres undefined),25.5% (inactive)
10,CCOC(=O)c1ccc(NC(=S)N2CCSC2c2ccc(OC)cc2)cc1 (centres undefined),6.17% (inactive)
11,COC(=O)c1[nH]c2cccc(C)c2c1NC(=O)CN1CCCc2ccccc21,11.1% (inactive)
12,CC(C)(C)c1nc2c(s1)CCc1onc(-c3ccc(Br)cc3)c1-2,7.52% (inactive)
13,Cc1nc2sc(C(N)=O)c(N)c2c2c1CCCC2,8.1% (inactive)
14,O=C(Nc1ccc(Cl)cc1)c1ccco1,1.44% (inactive)
15,O=C(Nc1ccc2c(c1)nc1n2CCSC1)c1ccco1,-6.4% (inactive)
16,CCOC(=O)C1=C(O)/C(=C/c2ccc(CNC(=O)C(=O)Nc3ccc(C)cc3)o2)N=C1C,51% (inactive)
17,Nc1cc(=O)[nH]c(SCCSc2cc(Cl)ccc2Cl)n1,12.4% (inactive)
18,CC(C)(C)c1cc(C(=O)NNC(=O)Nc2cccc(Cl)c2)n(Cc2ccccc2)n1,-0.268% (inactive)
19,CC(=O)O[C@]1(C(C)=O)CC[C@H]2[C@@H]3C=C(C)C4=CC(=O)CC[C@@H]4[C@H]3CC[C@@]21C,1.64% (inactive)
20,O=C(O)c1ccccc1Nc1cccc(OCc2ccc3ccccc3n2)c1,-17.2% (inactive)
21,c1ccc2c3c([nH]c2c1)C(C1CCCCC1)N(Cc1ncc[nH]1)CC3 (centres undefined),13.2% (inactive)
22,Brc1ccc(-c2csc(N3CCCCCC3)n2)cc1,18.1% (inactive)

row,SMILES,"activity change, negative = cytotoxicity"
1,O=C1c2ccccc2C(Nc2ccc(Cl)cc2)N1CCN1CCOCC1 (centres undefined),8.15% (inactive)
2,COc1cc(/C=C2\SC(=S)N(NC(=O)c3ccncc3)C2=O)ccc1O,-1.11% (inactive)
3,CCc1nnc(NC(=O)c2cc(S(=O)(=O)N3CCN(CC)CC3)ccc2Cl)s1,3.73% (inactive)
4,COc1cc2c(=O)n(CC3CCCO3)c(=O)n(CC(=O)Nc3cccc(Cl)c3)c2cc1OC (centres undefined),18.9% (inactive)
5,COc1ccc(NC(=O)N(CCN2CCCC2)Cc2cc3cc(OC)c(OC)cc3[nH]c2=O)cc1,5.63% (inactive)
6,Cc1cccc(C)c1NC(=O)CN(C)CC(=O)Nc1ccccc1Oc1ccccc1,11.5% (inactive)
7,Cc1ccc(C(=O)Nc2ccc3ncccc3c2)cc1,21.2% (inactive)
8,O=C(O)c1c2c(nc3ccccc13)/C(=C/c1ccc(O)cc1)CC2,10% (inactive)
9,CSc1nc(C)cc(C)c1C#N,3.6% (inactive)
10,CC1(C)CN(Cc2ccccc2)C(=O)[C@H]1CC(=O)Nc1ccccc1,2.36% (inactive)
11,O=C(Cc1cccc2ccccc12)Nc1ccc(-c2cc3ccccc3oc2=O)cc1,-7.33% (inactive)
12,NC(=O)c1sc2nccc(Nc3ccccc3)c2c1N,-3.78% (inactive)
13,CCCCCC(=O)N1CCN(c2ccc(C(C)=O)cc2F)CC1,9.94% (inactive)
14,COc1ccc(C(c2c(C)n(C)n(-c3ccccc3)c2=O)c2c(C)n(C)n(-c3ccccc3)c2=O)c(OC)c1OC,1.22% (inactive)
15,CC(C)C(=O)Nc1ccc(C(=O)N/N=C/c2cc(Br)cc(Br)c2O)cc1,-1.17% (inactive)
16,CCSc1nc2ccc(OC)cc2cc1C#N,4.84% (inactive)
17,COc1ccccc1C(=O)Nc1c[nH]c(=O)[nH]c1=O,23.5% (inactive)
18,CN1OC[C@@H]2CN[C@H](c3ccc(-c4cc5ccccc5o4)cc3)C[C@@H]21,49.6% (inactive)
19,O=C(O)CN1C(=O)/C(=C\c2ccccc2OCc2ccc(Cl)cc2Cl)SC1=S,10.7% (inactive)
20,COc1cc(/C=N/NC(=S)Nc2cccc(C(=O)O)c2)ccc1O,12.8% (inactive)
21,S=C(N/N=C/c1ccc2ncccc2c1)Nc1cccnc1,7.27% (inactive)
22,OCCN(CCO)CC(O)COCCC12CC3CC(CC(C3)C1)C2 (centres undefined),4.48% (inactive)

row,SMILES,"activity change, negative = cytotoxicity"
1,O=C(Nc1cnc2ccccn2c1=O)c1ccc(Cl)cc1Cl,11.6% (inactive)
2,O=C(O)c1ccc(C=NN=C2c3ccccc3-c3ccccc32)cc1,9.04% (inactive)
3,CC(=O)c1ccc(N2CCN(c3ccnc4cc(Cl)ccc34)CC2)cc1,11.5% (inactive)
4,Cc1cc(C)c2sc(NC(=O)C3CC3)nc2c1,2.97% (inactive)
5,N#CC1=C(N)OC2=C(C(=O)CCC2)C12C(=O)N1CCCc3cccc2c31 (centres undefined),23.6% (inactive)
6,Clc1ccc(-n2ncc3c(N4CCCC4)ncnc32)cc1,-0.246% (inactive)
7,COc1ccc(-c2csc3ncnc(Sc4nnnn4C)c23)cc1,-16.8% (inactive)
8,Cc1ccsc1-c1nc(CSCC(=O)N2CCN(c3ccccc3)CC2)c(C)o1,-2.87% (inactive)
9,COc1cc(NC(=S)N2CCN(CCO)CC2)cc(OC)c1,2.13% (inactive)
10,COc1ccc2cc(C(N)=O)/c(=N\NC(=O)c3ccccc3)oc2c1,16.4% (inactive)
11,CCCN1C(=O)C2(SC(NC(C)=O)=NN2C(C)=O)c2cc(C)cc(C)c21 (centres undefined),18.1% (inactive)
12,c1ccc(-c2nnc(-c3ccccn3)s2)nc1,-32.2% (inactive)
13,Cc1cc(C)c(OCCn2ccnc2)c(C)c1,-5.95% (inactive)
14,COc1ccc(C=Cc2ccc3ccccc3n2)c(OC)c1,3.74% (inactive)
15,C[C@@]12C(=O)N(Cc3ccccc3)CC(=O)N1[C@H](/C=C/c1ccccc1)[C@@H]1C(=O)N(c3ccccc3)C(=O)[C@@H]12,1.32% (inactive)
16,CCOC(=O)N1CCC(n2c(=S)[nH]c3ccccc3c2=O)CC1,1.97% (inactive)
17,O=C1CC(c2ccccc2)Oc2ccccc21 (centres undefined),9.53% (inactive)
18,C[C@@H](C(=O)Nc1ccc2c(c1)OCCO2)n1c(=O)[nH]c2ccccc2c1=O,12.3% (inactive)
19,CCCCOc1ccc2c(c1)/C(=C(\C(Cl)=C(Cl)Cl)[N+](=O)[O-])N2,5.83% (inactive)
20,Cc1ccc(-n2cc(C(=O)c3ccccc3O)cn2)cc1,-2.73% (inactive)
21,COc1ccc(OC)c(S(=O)(=O)NC(C)CCc2ccccc2)c1 (centres undefined),7.72% (inactive)
22,CC(C(=O)N=Nc1c(O)[nH]c2ccccc12)n1cnc2ccccc2c1=O (centres undefined),7.22% (inactive)

row,SMILES,"activity change, negative = cytotoxicity"
1,COc1ccc(Cl)cc1NC(=O)CN(C)S(=O)(=O)c1cccs1,-6.66% (inactive)
2,Cc1cc(C)cc(C(=O)NCCC(=O)NCc2cc(=O)n(C)c(=O)n2C)c1,12.5% (inactive)
3,COc1ccc(S(=O)(=O)N2CCN(CC(=O)Nc3ccc(C)c(F)c3)CC2)cc1,19.6% (inactive)
4,CCOC(=O)C1CCN(S(=O)(=O)Cc2ccccc2)C1=O (centres undefined),26.9% (inactive)
5,Cc1cc(C)c(S(=O)(=O)Nc2nnc(CC(C)C)s2)c(C)c1,7.94% (inactive)
6,CC(=O)c1cc(C(=O)Nc2ccc(C(=O)O)cc2)oc1C,13.6% (inactive)
7,CCSc1nnc(NC(=O)CCn2c(=O)oc3ccccc32)s1,12.2% (inactive)
8,COC(=O)CCCC[C@@H]1SC[C@@H](NC(=O)OC)[C@@H]1NC(=O)OC,9.98% (inactive)
9,COC(=O)c1ccccc1NC(=O)CSc1nnnn1C,19.1% (inactive)
10,COc1ccc(N2C3=[N+](CC2(C)O)c2ccccc2CC3)cc1 (centres undefined),14.6% (inactive)
11,O=S(=O)(NC1c2cccc3cccc(c23)C1Sc1ncccn1)c1ccccc1 (centres undefined),4.11% (inactive)
12,COc1ccc(CNC(=O)COC(=O)[C@@H]2CCCN2C(=O)c2cccs2)cc1,25% (inactive)
13,S=C(NCC1CCCCC1)Nc1ccc(Oc2ccccc2)cc1,1.93% (inactive)
14,O=C(c1noc2c1CCCC2)N1CCCCC1,9.86% (inactive)
15,CCOc1ccc(NC(=O)c2cnsn2)cc1,8.89% (inactive)
16,CCOC(=O)c1cn2nc(N3CCCCC3)ccc2n1,0.96% (inactive)
17,COC(=O)c1ccc2nc(-c3ccc4c(c3)OCO4)cn2c1,4.82% (inactive)
18,CCOc1cc(/C=C2/C(=N)N3N=C(CC)SC3=NC2=O)ccc1OC(=O)c1ccco1,16.1% (inactive)
19,COC(=O)c1ccc(CSc2nc3c(c(=O)n2-c2ccc(C)cc2)SCC3)o1,6.1% (inactive)
20,COC(=O)CSc1ncnc2c1sc1nc3c(cc12)COC(C)(C)C3,-11.8% (inactive)
21,CCOC(=O)CNC(=O)CSc1nnc(NC(=O)c2ccc(C)cc2)s1,27.2% (inactive)
